Only some compounds are listed: those with a hit (about 3.7% of all), similar ones and a draw of the others.
D3 ag: D3 dopamine receptor (human) agonism. P35462. D3R DiscoveRx beta-arrestin cells, luminescence, 90 min. max activation, %. 410,000 compounds, 0.58% hits. AID 652048; in the data active = max activation above about 30%; note: 0% is about no effect
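Agonist mode: compounds and dopamine controls were applied to plated cells for 90 min at 37 degrees C after an overnight attachment at 1500 cells/well. Luminescent read-out followed 30 - 60 minutes at room temperature with DiscoveRx detection reagent.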
DRD3 antagonist: blocks the human D3 dopamine receptor; 360,000 compounds, 2.5% hits; max response, negative = inhibition, %; D3R cells, DiscoveRx beta-arrestin luminescence, antagonist mode; active compounds read low; P35462; in the data active = max response below about -50%; inconclusive = no clear call, values can overlap the other calls; note: % is set by controls: 0 for no effect and ±100 for the full control effect
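Cells expressing the human receptor were seeded at 1500 cells/well, incubated overnight at 37 degrees C in 5% CO2, then exposed to library compounds with dopamine controls for 90 minutes at 37 degrees C before luminescent detection.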
PTHR1 ag: agonists of human PTHR1 parathyroid hormone receptor; Q03431; HEK293 GP2 PTHR1 cells, GloSensor cAMP luminescence, 1 h; 410,000 compounds, 0.075% hits; Potency, µM (top dose mostly 115 µM), for the others: at the highest dose activation, hits mostly activators; AID 743266; note: potency is the fitted concentration of half-maximal effect; nearly all actives have a fitted effect of over 55% in size
Target sequence (Q03431 whole entry, looked up): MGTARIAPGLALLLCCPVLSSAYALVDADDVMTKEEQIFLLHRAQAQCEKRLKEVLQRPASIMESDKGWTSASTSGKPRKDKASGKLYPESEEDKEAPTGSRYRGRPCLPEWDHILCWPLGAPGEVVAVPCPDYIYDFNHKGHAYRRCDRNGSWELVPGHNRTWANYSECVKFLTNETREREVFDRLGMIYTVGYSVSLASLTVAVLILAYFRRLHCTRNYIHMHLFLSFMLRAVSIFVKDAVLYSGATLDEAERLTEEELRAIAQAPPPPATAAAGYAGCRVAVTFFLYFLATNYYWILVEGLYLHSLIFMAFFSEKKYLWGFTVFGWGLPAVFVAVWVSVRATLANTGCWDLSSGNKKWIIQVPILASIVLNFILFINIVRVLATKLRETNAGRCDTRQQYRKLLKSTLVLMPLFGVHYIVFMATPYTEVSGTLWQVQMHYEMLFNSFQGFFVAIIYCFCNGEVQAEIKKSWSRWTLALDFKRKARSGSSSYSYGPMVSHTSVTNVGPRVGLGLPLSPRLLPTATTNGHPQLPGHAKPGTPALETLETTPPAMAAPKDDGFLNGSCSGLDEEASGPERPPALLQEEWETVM
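HEK-293-derived GP2 cells expressing PTHR1 and a GloSensor cAMP reporter, 3,000/well, plated overnight, given luciferin plus IBMX (each 0.5 mM as added) for 1 h at 37 °C, then compound for 1 h at 37 °C. Luminescence was read after 15 min at room temperature.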
BRCA1 expr act: activators of BRCA1 expression; MCF7-BRCA1-FFLuc reporter, luminescence, 48 h; response scale: scaled: vehicle 0%, 10 µM genistein 100%; Potency, µM (doses to about 46.1 µM), inactives show top-dose activation, most hits filed as activators; 380,000 compounds, 1.1% hits; note: potency is the fitted concentration of half-maximal effect; nearly all actives have a fitted effect of over 80% in size
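MCF7-BRCA1-FFLuc, 2000 cells/well; 2 h attach, 37 °C/5% CO2; compound 48 h; luciferase substrate 15 min; luminescence end-point. Norm. to genistein 10 microM max activation and DMSO; concentration-response curves fitted.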
B2AR arrestin: agonists driving beta-arrestin recruitment to human beta2-adrenergic receptor | P07550 | beta-arrestin recruitment to beta2AR, cell-based reporter | AID 492947 | Potency, µM (doses to about 46.1 µM), for inactives: at the top dose activation, actives largely listed as activators | 330,000 compounds, 0.02% hits;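 note: potency is the fitted concentration of half-maximal effect; 0% = DMSO controls and full agonism = EC100 isoproterenol or metaproterenol; nearly all actives have a fitted effect of over 65% in size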
RGS4 inh: blocks human RGS4-accelerated GTP hydrolysis. P49798. Potency, µM (titrated, usually from 114 µM), inactives show top-dose activity change, negative = inhibition, most hits filed as inhibitors. Transcreener GDP fluorescence polarization, RGS4-accelerated GTP hydrolysis. AID 504845. 390,000 compounds, 0.039% hits; note: potency is the fitted concentration of half-maximal effect; % is set by controls: 0 for no effect and ±100 for the full control effect; nearly all actives have a fitted effect of over 75% in size
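MLSMR compounds (23 nl, pin-transferred) preincubated 10 min at room temperature with a 500nM (2x) first reagent, then RGS4 at 900nM (2x) plus Transcreener GDP mix added; fluorescence polarization (620/688 nm) read before and after 90 min at 30 °C.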
Numbers without * were called inactive; i = inactive; ? = inconclusive; . = no result shown; [ ] = remark or other dose. Unless noted, calls come from the whole dose curve; as a rule, active = well fitted curve in the direction sought with a large enough effect; inconclusive = small, poorly fitted or top-dose-only effect, or another doubt; inactive = no such curve, though single readings can be large; an effect the other way counts as inactive or inconclusive.

SMILES	D3 ag	DRD3 antagonist	PTHR1 ag	BRCA1 expr act	B2AR arrestin	RGS4 inh
COC(=O)C1=C(C)N(Cc2ccccc2)C(=NCc2ccccc2)N[C@H]1c1cccc(C(F)(F)F)c1	33*	22	i	-61%	1%	22%
COc1ccc(/C(C)=N\Nc2nc(-c3ccc(Cl)cc3)cc(C(F)(F)F)n2)cc1OC	45*	34	-34%	-9%	-1%	-19%
CCN(CCCC(=O)c1ccc(F)cc1)CCc1ccccc1	32*	-28	i	1%	0%	-10%
O=C(NNC(=O)c1ccccc1F)c1cccs1	-10	3	-12%	5.6µM*	0%	-5%
Cc1ccc2c(CC(=O)Nc3sccc3C(N)=O)coc2c1	2	41	-31%	1.3µM*	0%	-38%
COc1ccccc1C(=O)NNC(=S)NC(=O)c1cccs1	.	.	.	.	0%	.
CC1CCN(c2oc(-c3ccccc3Cl)nc2C#N)CC1	-17	22	-13%	6.3µM*	1%	-22%
CCCn1cnc2c(c1=O)c1nc3ccccc3nc1n2CCC1=CCCCC1	.	.	.	.	-1%	.
O=C(CCC(C(=O)c1ccccc1)c1ccccc1)c1ccccc1 (stereo not drawn)	2	7	i	-27%	.	.
COc1ccc(-c2c(-c3ccc(S(C)(=O)=O)cc3)sc3ccc(OC)cc23)cc1	6	24	i	-54%	0%	20%
O=C(CS(=O)Cc1ccco1)NC/C=C\COc1cc(CN2CCCCC2)ccn1 (stereo not drawn)	-13	.	.	.	.	.
CC1C/C(=C/c2ccccn2)C(=O)/C(=C/c2ccccn2)C1 (stereo not drawn)	-22	-60*	-33%	-91%	0%	?
Clc1ccc(OCc2nnc(-c3ccccc3Br)o2)c(Cl)c1	-18	?	-13%[57.5 µM]	3.2µM*	4%	19%
Cc1ccnc2nc(C(=O)OCC(=O)NC(=O)NCc3ccco3)nn12	1	21	-18%	-2%	0%	-19%[56.9 µM]
O=C(O)c1cc(S(=O)(=O)N(Cc2ccccc2)c2ccc(Cl)cc2)ccc1Cl	16	-11	-64%	-5%	3%	-22%
COC(=O)c1ccc(NC(=O)CN2C(=O)c3cccc4cccc2c34)cc1	-6	.	i	.	.	-5%
COc1ccccc1OCCCOc1c(C)cc(C)cc1Br	4	6	-7%	-7%	-1%	-9%
Cc1[nH]c2ccccc2c1/C=N/NC(=O)c1cc(C(C)(C)C)[nH]n1	-43	-59*	-44%	46%	0%	7%
Cc1cc(/C=N/NC(=O)c2ccoc2C)cc(C)c1O	-8	0	-28%	7.9µM*	.	.
O=C(CCNC(=O)Cn1ccc2ccccc2c1=O)NCCN1CCN(c2cccc(Cl)c2)CC1	3	-61*	-13%	-3%	0%	6%
O=C(NCc1ccc(-c2csnn2)cc1)c1cccs1	-7	-51*	-18%	0%	0%	4%
O=C(c1cc(S(=O)(=O)N2CCOCC2)ccc1F)N(CCc1ccccc1)Cc1ccccc1	96*	-92*	i	-35%	0%	9%
O=C(O)c1c(Cl)c(Cl)c(Cl)c(Cl)c1-c1c2cc(I)c(=O)c(I)c-2oc2c(I)c(O)c(I)cc12	-26	.	.	.	.	.
CCCCn1c(N)c(N(CC(C)C)C(=O)C2CC(=O)N(c3ccc4c(c3)OCCO4)C2)c(=O)[nH]c1=O (stereo not drawn)	-8	-55*	i	-2%	0%	5%
CC(=O)N1CCc2c(sc3c2c(=O)n(-c2ccc(C)cc2)c(=O)n3Cc2c(F)cccc2Cl)C1	-13	.	-29%	7%	.	11%
SMILES	D3 ag	DRD3 antagonist	PTHR1 ag	BRCA1 expr act	B2AR arrestin	RGS4 inh
COc1ccc(Cc2nnc(-c3ccccc3)o2)cc1	4	8	i	13µM*	0%	18%
Cc1ccc(CN2CCN(CC(=O)N=Nc3c(O)[nH]c4ccccc34)CC2)cc1	-17	-90*	-18%	-18%	0%	-11%
CCOC(=O)[C@H]1[C@H]2COc3ccc(OC)cc3[C@@H]2N2C(=O)[C@H](C)NC(=O)[C@@]12C	3	14	i	2%	0%	8%
Cc1sc2nc(C3CC3)nc(SCC(=O)N3CCc4ccccc4C3)c2c1C	46*	50	-36%	-21%	0%	-21%
CC(=O)Oc1ccccc1Cn1c(C)c(C(=O)NCc2cccc(Cl)c2)sc1=O	-2	?	-39%	-27%	.	.
COc1ccc2nc(N3CCC(O)CC3)c(C#N)cc2c1	-2	10	-5%	59%	-1%	-24%
COc1ccc(-c2nnc(SCC(=O)c3cccs3)o2)cc1	1	14	-20%	7.1µM*	0%	-15%
CCC(=O)c1ccc(OCC(O)CN2CCc3ccccc3C2)cc1 (stereo not drawn)	1	-75*	i	-2%	0%	-4%
CCN(CC)c1ccc(C=Nc2ccccc2)c(O)c1	-3	-54*	-15%	-10%	0%	-14%
CC(C)(C)NC[C@H](O)COc1ccccc1C1CCCC1	-25	.	.	.	.	.
Cc1ccc(Cc2nc3ccccc3nc2SCC(=O)N2CCN(c3ccccc3F)CC2)cc1	3	.	-17%	.	.	-20%
O=S(=O)(c1ccccc1)c1nc(-c2cccs2)oc1SCc1ccccc1F	6	.	-1%	.	.	-14%
OCCN1CCN(CCCN2c3ccccc3CCc3ccccc32)CC1	-4	-125*	i	-9%	.	.
Cn1c(=O)c2c(n3cnnc13)-c1ccccc1CC21CCCC1	3	-56*	i	-25%	0%	18%
CCOC(=O)c1cnc(-n2nc(C)cc2C)nc1NC1CCCCC1	1	?	-32%	-64%	0%	2%
CCOc1ccc(-c2ccc(SCc3ccccn3)nn2)cc1	5	5	-19%	4.5µM*	0%	0%
CC(=O)NC1CC2CCC(C1)N2Cc1ccc(C)cc1 (stereo not drawn)	-9	-4	i	11%	0%	19%[56.9 µM]
Cn1nnc(-c2ccc(OCc3ccccc3F)cc2)n1	1	7	-89%[57.5 µM]	?	0%	-4%
Cc1ccc(CS(=O)(=O)c2ncc(Cl)c(C(=O)Nc3ccc(OC(F)F)cc3)n2)cc1	-33	-63*	-8%	-43%	-1%	?
O=C(OCc1ccccc1)c1ccccc1	-33	-9	-42%	2%	.	18%
O=c1c(-c2cc3ccccc3[nH]2)nc2ccccc2n1C(CCc1ccccc1)c1nc2ccccc2[nH]1 (stereo not drawn)	4	11	-14%	.	.	.

Assay outcomes (PubChem)
